Experimental findings from PubChem BioAssay (EPA / NIEHS) are described below.

“And” between values parts separate entries of the source, which are not always exact repeats. Identical values can stand only once. Where a structure was tested more than once in an assay, its records may differ in their call. The source made the active and inactive calls. Rule for the calls: active = hit-call score of the fitted dose curve at least 0.9, where 1 is the maximum; inactive = score below 0.9.

The experiment in a line: CCTE_Mundy_HCI_Cortical_NOG_NeuriteLength: CCTE's Neurite Outgrowth Assay in rat cortical cells for Neurite Length, Mundy Lab (AID 2284213).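 For AC50: neurites imaged about 48 to 50 h after chemical exposure began.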 As for the experimental part:
CCTE_Mundy_HCI_Cortical_NOG is a multiplexed, cell-based-readout assay that uses rat primary cortical cells with measurements taken at 50.33 hours after chemical dosing in a microplate: 96-well plate.CCTE_Mundy_HCI_Cortical_NOG_NeuriteLength is one of four components of the CCTE_Mundy_HCI_Cortical_NOG assay. It measures neurite outgrowth related to the neurite length using High Content Imaging of fluorescently labelled markers.[…] Using a type of morphology reporter, loss -of-signal activity can be used to understand developmental effects.
Exposure starts 2 hours post-plating by adding 10 ul of the working solution to 90 ul of media in the wells for a 1/10 dilution. Forty-eight hours after chemical treatment cells are fixed by direct addition of 100 ul of warm (37C) Dulbecco's phosphate buffered saline (DPBS) fixative solution containing 8% paraformaldehyde, 8% sucrose, and 0.1% of 3 mg/ml Hoechst 33342 into each well. Primary antibodies are prepared by dilution in Immunocytochemical Staining Buffer (ISB), 10X Dulbecco's PBS, 0.1% Saponin, 5% Bovine Serum Albumin, 0.5% NaN3 (Sodium Azide) and betaIII-tubulin (rabbit anti-betaIII-tubulin, 1:800) followed by Alexa Fluor-488 secondary (1:500) to label neuronal cell bodies and neurites. A Cellomics ArrayScan VTi HCS Reader is used for automated image acquisition and analysis of neurite outgrowth.
In the case of `CC(C)N(C(=O)SCC(Cl)=C(Cl)Cl)C(C)C`, the call was inactive.

`CCOP(=S)(OCC)Oc1cc(C)nc(C(C)C)n1`: the outcome was inactive.

In the case of `CC(=NC#N)N(C)Cc1ccc(Cl)nc1`, the call was inactive.

As to `CCCSP(=O)(OCC)Oc1ccc(Br)cc1Cl` (centres undefined), the compound was classed as inactive.

Turning to `CCCSP(=O)(OCC)SCCC`, the outcome was inactive.

Consider `CC1=NNC(=O)N(/N=C/c2cccnc2)C1`, for which the result was inactive.

Turning to `CN1COCN(Cc2cnc(Cl)s2)C1=N[N+](=O)[O-]`, the outcome was inactive.

On to `CSC1=N[C@@](C)(c2ccccc2)C(=O)N1Nc1ccccc1`, for which the outcome was inactive.

Turning to `CCOP(=S)(OCC)Oc1ccc2c(C)c(Cl)c(=O)oc2c1`, the AC50 is 84.7 µM (active).

For `CCOP(=O)(SC(C)CC)N1CCSC1=O` (centres undefined), the result was inactive.

On to `CCOP(=S)(OCC)SCCSCC`, for which the outcome was inactive.

As for `CC[C@H](C)[C@H]1O[C@]2(C=C[C@@H]1C)C[C@@H]1C[C@@H](C/C=C(\C)[C@@H](O[C@H]3C[C@H](OC)[C@@H](O[C@H]4C[C@H](OC)[C@@H](NC)[C@H](C)O4)[C@H](C)O3)[C@@H](C)/C=C/C=C3\CO[C@@H]4[C@H](O)C(C)=C[C@@H](C(=O)O1)[C@]34O)O2`, the AC50 was 1.24 µM (active) and 1.58 µM (active).

For `CCOC(=O)CC(SP(=O)(OC)OC)C(=O)OCC` (centres undefined), the compound was called inactive.

In the case of `COP(=O)(OC)C(O)C(Cl)(Cl)Cl` (centres undefined), the call was inactive.

For the compound `S=C1NCCN1`, the outcome was inactive.

For the compound `CCOP(=S)(OCC)OC(Cl)C(Cl)(Cl)Cl` (centres undefined), the AC50 is 66.9 µM (active) and 32.2 µM (active).

In the case of `C[N+]1(C)CCCCC1`, the result was inactive.

Turning to `O=[N+]([O-])c1cc(C(F)(F)F)c(Cl)c([N+](=O)[O-])c1Nc1ncc(C(F)(F)F)cc1Cl`, the AC50 is 0.8 µM (active).

Consider `CCOP(=O)(NC(C)C)Oc1ccc(SC)c(C)c1` (centres undefined), for which the call was inactive.

For `CON=C(C(=O)OC)c1ccccc1CON=C(C)c1cccc(C(F)(F)F)c1`, the AC50 was 1.14 µM (active).

Turning to `CCOP(=O)(OCC)Oc1cc(C)nc(C(C)C)n1`, the call was inactive.

`COP(=O)(NC(C)=O)SC` (centres undefined): the compound was called inactive.

`C=C(C)[C@H]1Cc2c(ccc3c2O[C@@H]2COc4cc(OC)c(OC)cc4[C@@H]2C3=O)O1`: the AC50 was 0.0253 µM (active).

On to `CCCCSP(=O)(SCCCC)SCCCC`, for which the AC50 is 86.1 µM (active) and 75.3 µM (active).

Regarding `CN(C)[C@@H]1C(=O)C(C(N)=O)=C(O)[C@@]2(O)C(=O)C3=C(O)c4c(O)cccc4[C@@](C)(O)[C@H]3[C@H](O)[C@@H]12`, the compound was classed as inactive.

`CCOP(=S)(Oc1cnc(C(C)(C)C)nc1)OC(C)C` (centres undefined): the AC50 was 26.1 µM (active) and the compound was classed as inactive.

Regarding `CCOP(=S)(OCC)Oc1ccc([N+](=O)[O-])cc1`, the result was inactive.

Take `COP(=O)(OC)OC(Br)C(Cl)(Cl)Br` (centres undefined): the AC50 is 29.4 µM (active) and 20.6 µM (active).

Broadly, the AC50 is the midpoint of the concentration-response curve, whichever way the signal moves.
